Tests used:
[1] = test system: Human papillomavirus type 1a protein E7 (residues 44-93); assay: small molecules binding HPV E7 44-93 – biochemical, small-molecule microarray, residues 44-93, 635 nm fluorescence, primary screen (AID 1108); details: fluorescence 635 nm, higher = more signal;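 also: E7 fragment applied at 1 µg/mL in TBST for 1 h at 4 C; score combines spot fluorescence with its signal to noise ratio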
[2] = hepatitis C replication reporter changes, two-sided – Huh7 cells, luciferase reporter, HCV replication inhibitor project, primary screen (AID 1109); details: Huh7 HCV replicon luciferase reporter, 48 h; higher = more signal;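 also: huh7 hepatoma cells harbouring a luciferase neomycin HCV replicon reporter; luciferase luminescence as measure of HCV replicon replication; test concentration not given here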
[3] = target: Left-right determination factor 2 (Homo sapiens) (UniProt O00292); assay: small molecules binding LEFTY2 protein – biochemical, small-molecule microarray, 635 nm fluorescence scan, primary screen (AID 1110); details: higher = more signal
[4] = target: Calmodulin-1 (Homo sapiens) (UniProt P0DP23); assay: small molecules binding calmodulin-1 with EGTA – biochemical, small-molecule microarray, Cy5-labelled CALM1, profiling panel (AID 1111); details: Cy5-CALM1 binding fluorescence, higher = more signal;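 also: labelled calmodulin applied in Tris saline Tween buffer holding calcium plus EGTA and DTT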
[5] = target: Calmodulin-1 (Homo sapiens) (UniProt P0DP23); assay: small molecules binding Ca-loaded calmodulin-1 – biochemical, small-molecule microarray, Cy5-labelled CALM1, plus calcium, artefact control for SMM control-protein annotation, profiling panel (AID 1112); details: Cy5-CALM1 binding fluorescence, higher = more signal;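 also: score merges spot fluorescence with signal to noise from triplicate slides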
[6] = probe aWnt5a binding to arrayed compounds – biochemical, biotinylated probe, 635/667 nm fluorescence, primary screen (AID 1113); details: small-molecule microarray, higher = more signal;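 also: score merges 667 nm fluorescence intensity with signal-to-noise per printed feature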
[7] = probe aShh binding to arrayed compounds – biochemical, biotinylated probe, 635/667 nm fluorescence, primary screen (AID 1114); details: small-molecule microarray, higher = more signal;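 also: probe is biotin-labelled aShh protein from a stem cell growth factor screen; measures binding of labelled protein to compounds printed on the slide; score merges feature fluorescence at 667 nm with signal-to-noise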
[8] = probe aNog binding to arrayed compounds – biochemical, biotinylated probe, 635/667 nm fluorescence, primary screen (AID 1115); details: small-molecule microarray, higher = more signal;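 also: probe is biotinylated aNog protein used at 0.15 µg/mL for 1 h at 4 C; z-score combines 667 nm fluorescence of each spot with its signal to noise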
[9] = target: Torsin-1A-interacting protein 1 (Homo sapiens) (UniProt Q5JTV8); assay: compound microarray binding of lysate hLAP1 – cell lysate, small-molecule microarray, COS7 lysate, 635/667 nm fluorescence, primary screen (AID 1116); details: 635 nm fluorescence, higher = more signal
[10] = target: Alpha-bungarotoxin (Bungarus multicinctus) (UniProt P60615); assay: compounds binding labelled alpha-BTX control protein – biochemical, small-molecule microarray, Alexa647 label, 635/667 nm fluorescence, artefact control for SMM control protein annotation, profiling panel (AID 1117); details: alpha-BTX-A647 binding fluorescence, higher = more signal
Alpha-bungarotoxin (Bungarus multicinctus), sequence (P60615 whole entry, looked up): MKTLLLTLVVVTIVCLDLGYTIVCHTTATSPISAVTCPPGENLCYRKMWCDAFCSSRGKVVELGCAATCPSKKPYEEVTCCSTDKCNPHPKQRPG

Torsin-1A-interacting protein 1 (Homo sapiens), sequence (Q5JTV8 whole entry, looked up): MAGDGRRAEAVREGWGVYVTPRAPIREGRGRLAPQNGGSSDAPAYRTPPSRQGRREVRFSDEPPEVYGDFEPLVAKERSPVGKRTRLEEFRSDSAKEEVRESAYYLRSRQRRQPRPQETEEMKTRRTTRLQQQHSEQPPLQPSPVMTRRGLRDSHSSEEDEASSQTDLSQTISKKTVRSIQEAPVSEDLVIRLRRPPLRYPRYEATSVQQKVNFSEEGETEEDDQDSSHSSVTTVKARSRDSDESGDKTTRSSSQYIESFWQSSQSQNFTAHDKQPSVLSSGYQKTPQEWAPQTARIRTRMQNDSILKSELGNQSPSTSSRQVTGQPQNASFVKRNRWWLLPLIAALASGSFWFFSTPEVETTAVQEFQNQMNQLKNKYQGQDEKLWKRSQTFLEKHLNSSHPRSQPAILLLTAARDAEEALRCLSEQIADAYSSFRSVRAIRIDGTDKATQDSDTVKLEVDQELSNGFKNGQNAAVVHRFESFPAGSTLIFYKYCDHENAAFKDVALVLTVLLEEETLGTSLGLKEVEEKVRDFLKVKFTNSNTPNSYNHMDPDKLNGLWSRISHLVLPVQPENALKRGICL
Left-right determination factor 2 (Homo sapiens), sequence (O00292 whole entry, looked up): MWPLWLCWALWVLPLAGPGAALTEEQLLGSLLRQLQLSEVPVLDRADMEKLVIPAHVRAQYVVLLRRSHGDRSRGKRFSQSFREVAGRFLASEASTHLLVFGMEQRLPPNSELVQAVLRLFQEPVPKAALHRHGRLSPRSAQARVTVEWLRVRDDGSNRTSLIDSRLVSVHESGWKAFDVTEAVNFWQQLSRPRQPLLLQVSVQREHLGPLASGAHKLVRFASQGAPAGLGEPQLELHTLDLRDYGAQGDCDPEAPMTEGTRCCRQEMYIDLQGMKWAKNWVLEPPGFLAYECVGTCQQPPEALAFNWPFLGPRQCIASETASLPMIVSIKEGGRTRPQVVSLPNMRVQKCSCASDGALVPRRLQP

Structure (SMILES)	composite z-score [1]	z-score [2]	composite z-score [3]	composite z-score [4]	composite z-score [5]	composite z-score [6]	composite z-score [7]	composite z-score [8]	composite z-score [9]	composite z-score [10]
COC(=O)C(CC#Cc1ccc2c(c1)[C@]1(C(=O)N2)[C@H](C(=O)O)[C@H]2C(=O)O[C@H](c3ccccc3)[C@H](c3ccccc3)N2[C@@H]1c1ccc(O)cc1)C(=O)OC	1.03	-0.374	-0.354	-0.345	0.0677	-0.124	-0.366	0.26	-0.273	-0.472
CCCCC(O)C1C=CC2C(=O)N(c3ccccc3)C(=O)C2N1Nc1ccccc1F (stereo not given)	0.392	-0.472	0.22	1.48	-0.124	0.241	0.261	1.87	1.21	3.13
COc1ccc(C(=O)Nc2ccc(CN3C(=O)[C@@]4(O[C@@H](CCn5cc([C@H](O)c6ccccc6)nn5)[C@H]([Si](C)(C)c5ccc(OC)cc5)[C@H]4C)c4ccccc43)cc2)cc1	1.26	-4.67	-0.553	0.168	-0.0823	-0.0896	-0.0337	0.103	0.485	0.572
CN(C)CCCNC(=O)[C@@]1(c2ccc([N+](=O)[O-])cc2)CC(=O)N(C2CCCCC2)[C@@H]1c1ccc(CO)cc1	1.04	-1.77	-0.419	0.465	0.0617	-0.25	-0.408	-0.483	0.218	0.8
C=C(CCCC)C(=O)CC[C@H](OC(C)=O)c1cccc(OCCO)c1	-0.252	-1.78	-0.433	-0.687	-0.918	-0.156	-0.0709	-0.036	1.31	-0.653
O=C1c2ccccc2[C@](Cc2ccccc2I)(C(=O)NC2CC2)[C@H](c2ccc(CO)cc2)N1Cc1ccccc1	0.742	-0.701	-0.346	0.438	0.0099	-0.101	0.234	0.099	0.711	0.832
COc1ccc(C(O)C2C=CC3C(=O)NC(=O)C3N2Nc2ccccn2)c2ccccc12 (stereo not given)	-0.266	0.307	0.315	-0.0051	-0.194	-0.219	0.147	-0.0863	-0.259	0.172
C=C(CCCC)C(=O)CC[C@@H](OC(=O)c1cccnc1)c1ccc(CO)o1	0.94	-1.39	0.654	0.916	-1.3	0.0003	-0.0035	-0.0333	0.387	0.781
CCCC#C[Si](O[C@H](CC)c1cn([C@H](CO)Cc2ccccc2)nn1)(C(C)C)C(C)C	1.08	-0.256	0.728	0.486	-0.0381	0.0597	-0.0866	0.26	0.761	0.701
COCCOC(=O)N1C(=O)[C@@]2(c3cc(C#CCCO)ccc31)[C@H](C(=O)N1CCc3cc(OC)c(OC)cc3C1)[C@H]1C(=O)O[C@H](c3ccccc3)[C@H](c3ccccc3)N1[C@@H]2c1ccc(O)cc1	1.41	-1.34	0.332	0.527	0.294	-0.1	0.123	0.119	0.987	1.24
O=C1OCC=C[C@H]2OC34C=CCN(CCN5CCOCC5)C(=O)[C@H]3N(CCCO)C(=O)[C@@H]4[C@@H]12 (stereo not given in full)	0.449	0.658	-0.235	-0.0514	-0.944	-0.18	-0.223	-0.326	0.819	-0.0967
C=C(COC)/C(=C/C[C@@H](OC(C)=O)c1ccc(OCCO)cc1)c1cc(C(=O)OC)ccc1OC	1.35	-1.51	0.417	-0.107	-0.878	0.0618	0.23	-0.354	0.864	0.472
CC1(C)[C@@H]2CC(C(O)C3C=CC4C(=O)N(c5ccccc5)C(=O)C4N3Nc3ccccc3)=C[C@H]1C2 (stereo not given in full)	0.455	-0.595	-0.158	0.718	-0.374	0.0044	0.241	-0.43	0.873	0.577
COc1ccc([C@H]2OC[C@@H]3CC4(CC=CC4)C(=O)N32)cc1	0.659	0.0751	0.935	-1.18	-1.99	-0.124	-0.0146	-0.196	-0.251	0.144
CCOC(=O)C[C@H]1[C@H](OC(=O)Cc2ccc3c(c2)OCO3)[C@@H](NC(=O)c2ccc(-c3ccccc3)cc2)c2cc(OCCCO)ccc2N1C(=O)c1ccc2ccccc2n1	0.226	-1.37	0.445	0.284	-0.788	-0.0828	-0.146	-0.261	0.142	0.0797
O=C1OCCC/C=C\[C@H]2OC34C=CCN(c5ccc6ccccc6c5)C(=O)[C@H]3N(CCCCCCO)C(=O)[C@@H]4C12 (stereo not given in full)	-1.45	-0.625	-0.955	-0.761	-0.384	-0.176	-0.179	-0.388	2.93	-0.182

Structure (SMILES)	composite z-score [1]	z-score [2]	composite z-score [3]	composite z-score [4]	composite z-score [5]	composite z-score [6]	composite z-score [7]	composite z-score [8]	composite z-score [9]	composite z-score [10]
O=C1NC(=O)C2C1C=CC(C(O)c1ccccc1)N2Nc1ccc(Cl)cc1Cl (stereo not given)	1.39	-1.25	0.628	2.13	1.09	0.17	0.412	1.44	1.98	1.55
COCCOC(=O)N1C(=O)[C@@]2(c3cc(C#CC4=CCCCC4)ccc31)[C@H](c1ccc(O)cc1)N1[C@H](c3ccccc3)[C@H](c3ccccc3)OC(=O)[C@H]1[C@@H]2C(N)=O	1.19	-0.696	0.63	0.624	0.0442	-0.0165	0.157	-0.564	0.745	1.04
O=C1OCCC/C=C\[C@H]2OC34C=CCN(Cc5ccccc5)C(=O)[C@H]3N(CCCCCCO)C(=O)[C@@H]4C12 (stereo not given in full)	0.103	-1.3	-1.74	-0.046	0.572	-0.206	-0.0337	-0.355	-1.03	-0.313
COCCOC(=O)N1C(=O)[C@@]2(c3ccccc31)[C@H](c1ccc(O)cc1)N1[C@H](c3ccccc3)[C@H](c3ccccc3)OC(=O)[C@H]1[C@@H]2C(=O)NC[C@H](O)c1ccccc1	0.01	-0.296	0.25	1.34	0.682	-0.0643	0.289	0.35	0.261	0.14
Cc1ccc(S[C@]2(C(=O)NC(C)C)CC(=O)N(Cc3ccccc3Cl)[C@@H]2c2ccc(CO)cc2I)cc1	0.472	-2.47	-2.08	0.0453	-0.174	-0.252	-0.283	-0.158	-0.252	1.33
COc1ccc(NN2C(C(O)c3ccc([N+](=O)[O-])cc3)C=CC3C(=O)N(C4CCCCC4)C(=O)C32)cc1 (stereo not given)	1.35	0.376	-0.0693	1.04	0.212	-0.0758	0.368	0.797	0.55	0.799
O=C1c2ccccc2[C@@]2(Cc3ccccc3N(CC(F)(F)F)C2=O)[C@H](c2ccc(CO)cc2)N1Cc1ccccc1Cl	0.265	0.078	0.547	-0.146	-0.684	-0.166	-0.17	-0.282	0.156	0.287
CCN(CC)c1ccc(N2CC=CC34O[C@@H]5/C=C\CCCOC(=O)C5[C@H]3C(=O)N(CCO)[C@@H]4C2=O)cc1 (stereo not given in full)	-0.0422	-0.684	-0.85	-0.557	0.172	-0.113	-0.0769	-0.406	-0.233	-0.259
C=CCNC(=O)[C@H]1[C@@H]2C(=O)O[C@@H](c3ccccc3)[C@@H](c3ccccc3)N2[C@@H](c2ccc(OCCO)cc2)[C@]12C(=O)N(C(=O)OCCOC)c1ccccc12	0.379	-1.49	0.666	1.06	0.0523	-0.14	-0.0056	-0.0681	0.985	1.66
CC(C)(C)OC(=O)CC[C@]12N=C(c3ccc(OCCCO)cc3)O[C@H]1c1ccccc1N(CCS(=O)(=O)c1ccccc1)C2=O	1.39	-0.664	0.497	0.234	-0.353	0.0706	0.287	-0.344	0.751	1.41
CC[C@@H]1C=C(C(=O)O)[C@H](c2ccco2)N1S(=O)(=O)c1ccc(C)cc1	-0.11	-1.22	-0.0532	-0.256	-0.841	-0.0529	-0.0146	0.0051	0.018	0.396
Cc1ccc(C(C)CC(O)C2C=CC3C(=O)N(c4ccccc4)C(=O)C3N2Nc2ccc([N+](=O)[O-])cc2)o1 (stereo not given)	1.41	-0.212	0.135	1.17	-0.284	-0.0792	-0.229	0.437	0.866	1.3
CCOC(=O)C[C@H]1[C@H](OC(=O)Cc2ccc3c(c2)OCO3)[C@@H](NC(=O)c2ccc(-c3ccccc3)cc2)c2cc(OCCCO)ccc2N1C(=O)Cc1ccc(OC)cc1	0.911	-1.48	0.253	0.644	0.0039	0.0673	0.173	0.0804	0.521	-0.256
CC1CC/C=C\[C@H]2OC34C=CCN(Cn5nnc6ccccc65)C(=O)[C@H]3N(C(CO)C(C)C)C(=O)[C@@H]4C2C(=O)O1 (stereo not given in full)	0.696	0.238	-1.19	-0.195	-0.607	-0.175	0.0141	0.356	0.64	2.2
CC(C)(C)OC(=O)CC[C@@]1(C(=O)NCCN2CCOCC2)N=C(c2ccc(OCCCO)cc2)O[C@@H]1c1ccccc1N=[N+]=[N-]	1.32	-0.291	0.609	0.147	0.0196	0.108	0.171	0.991	0.694	0.783

— PubChem BioAssay
